Results filed as inconclusive are left out. Where a call stands in place of a potency, no number is given. Calls of active or inactive are those of the source. Calls follow the shape of the dose curve; as a rule, active = well fitted inhibition curve with a large enough effect; inconclusive = small, poorly fitted or top-dose-only effect; inactive = flat fitted curve, though single readings scatter.
Experiment: P-glycoprotein substrates identified in KB-8-5-11 adenocarcinoma cell line, qHTS therapeutic library screen (AID 1346987); also: nearly all actives have a fitted effect of over 65% in size
Details: KB-8-5-11 (P-gp overexpressing) viability, CellTiter-Glo, 72 h; series mostly up to 44.5 µM
Summary of the method: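 Compounds are pinned in dose-response onto KB-8-5-11 cells (500 cells/well, colchicine-free medium) and left 72 h at 37 degree C. CellTiter-Glo luminescence then yields AC50 values.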

Which Potency does the source give for COCCCNCC1COc2ccccc2O1 (stereo not drawn) here?
The Potency was “inactive”.

Which Potency does the source give for CN1C(=O)c2ccccc2-n2c(nc3ccccc3c2=O)[C@@]12O[C@H]2c1ccccc1 here?
The Potency was “inactive”.

With C/C(=C/CO)CC[C@@H]1[C@@]2(C)CCC[C@](C)(C(=O)O)C2CC[C@@]1(C)O (stereo partly drawn) as the molecule, how does the Potency read?
The Potency was “inactive”.

For CC(=O)OC[C@]12[C@H](OC(C)=O)C(=O)[C@@H]3[C@@H](OC(C)=O)[C@@]14O[C@@]3(C)COC(=O)c1cccnc1[C@@H](C)[C@H](C)C(=O)O[C@@H]([C@H](OC(C)=O)[C@@H]2OC(C)=O)[C@]4(C)O, which Potency is on record?
The Potency was “inactive”.

For O=C(O[C@@H]1O[C@H](CO)[C@@H](O)[C@H](O)[C@H]1O)c1c(O)cc(O)cc1/C=C/c1ccccc1, which Potency is on record?
The Potency was “inactive”.

With COC(=O)[C@@]1(O)C=CC[C@@H]2[C@@]3(C)C[C@@H](c4ccoc4)OC(=O)[C@H]3CC[C@]21C as the molecule, how does the Potency read?
Its Potency is “inactive”.

Which Potency does the source give for O=C(O)C[C@H]1CCC(=O)[C@@H]1C/C=C\CCOC1OC(CO)C(O)C(O)C1O (stereo partly drawn) here?
The Potency was “inactive”.

With CC(NCc1ccc(OCc2cccc(F)c2)cc1)C(N)=O (stereo not drawn) as the molecule, how does the Potency read?
Its Potency is “inactive”.

Which Potency does the source give for CCOC(=O)N1CCC(NCCNC(=O)c2ccccc2C)CC1 here?
The Potency was “inactive”.

Which Potency does the source give for CCC(NC(=O)CC(NC(=O)C(CO)NC(=O)C(CC)NC(=O)c1ccc[nH]1)c1ccccc1)C(=O)O (stereo not drawn) here?
Its Potency is “inactive”.

For Cc1cc(C)c(S(=O)(=O)N(Cc2ccc(-c3cccc(S(C)(=O)=O)c3)cc2)Cc2ccc(C(F)(F)F)o2)c(C)c1, which Potency is on record?
The Potency was “inactive”.

With CC1CCC2(C(=O)OC3OC(CO)C(O)C(O)C3O)CCC3(C(=O)O)C(=CCC4C5(C)CCC(OC6OC(C)C(O)C(O)C6O)C(C)(C)C5CCC43C)C2C1C (stereo not drawn) as the molecule, how does the Potency read?
Its Potency is “inactive”.

For CC1(C)CC[C@]2(C(=O)O[C@@H]3O[C@H](CO)[C@@H](O)[C@H](O)[C@H]3O)CC[C@]3(C)C(=CCC4[C@@]5(C)C[C@@H](O)[C@H](O)C(CO)(CO)C5CC[C@]43C)C2[C@@H]1O (stereo partly drawn), which Potency is on record?
The Potency was “inactive”.

With O=c1c2ccccc2nc2n1CCC2O (stereo not drawn) as the molecule, how does the Potency read?
The Potency was “inactive”.

With CCOC(=O)c1c(C)nn(-c2cccc([N+](=O)[O-])c2)c1C as the molecule, how does the Potency read?
The Potency was “inactive”.

Which Potency does the source give for Nc1nc(CC(=O)Nc2ccc(CCNCC(O)c3ccccc3)cc2)cs1 (stereo not drawn) here?
The Potency was “inactive”.

Which Potency does the source give for CC(C)N(C[C@H]1O[C@@H](n2cnc3c(N)ncnc32)[C@H](O)[C@@H]1O)C1CC(CCc2nc3ccc(C(C)(C)C)cc3[nH]2)C1 (stereo partly drawn) here?
Its Potency is “inactive”.

For COc1ccc(/C=C/C(=O)O[C@@H]2[C@@H](OC(C)=O)[C@@H](OC(C)=O)[C@H](O[C@H]3[C@@H]4C=CO[C@@H](O[C@@H]5O[C@H](CO)[C@@H](O)[C@H](O)[C@H]5O)[C@@H]4[C@@]4(CO)O[C@@H]34)O[C@H]2C)cc1O, which Potency is on record?
Its Potency is “inactive”.

For N#CC1C(=O)Nc2scc(-c3ccc(-c4ccccc4O)cc3)c2C1=O (stereo not drawn), which Potency is on record?
The Potency was “inactive”.

For NC(Cc1c[nH]c2ccccc12)C(=O)NC(CCC(=O)O)C(=O)O (stereo not drawn), which Potency is on record?
The Potency was “inactive”.

Which Potency does the source give for CC1=CCC2C(C)(CO)CCCC2(CO)C1CO (stereo not drawn) here?
Its Potency is “inactive”.

Which Potency does the source give for CCCCC(C)(O)C/C=C/[C@H]1[C@H](O)CC(=O)[C@@H]1CCCCCCC(=O)OC (stereo partly drawn) here?
Its Potency is “inactive”.

For C=C1CCC2[C@@](C)(C=O)CCC[C@]2(C)[C@H]1CC/C(C)=C/CO (stereo partly drawn), which Potency is on record?
The Potency was “inactive”.

With CC(=O)OC(CSC1CCC(=O)OC(C)CCC(=O)C1)C(=O)O (stereo not drawn) as the molecule, how does the Potency read?
The Potency was “inactive”.

With C=C(C)C1CC2(CO)C(=CC1=O)CCC(O)C2C (stereo not drawn) as the molecule, how does the Potency read?
Its Potency is “inactive”.

Which Potency does the source give for COc1cc2c(cc1O)C1(Cc3ccc4c(c3C1=O)OCO4)N(C)CC2 (stereo not drawn) here?
The Potency was “inactive”.

Which Potency does the source give for CC1=CC(=O)C2C(C)(C)CC(O)CC2(C)C1CO (stereo not drawn) here?
The Potency was “inactive”.

For c1ccc(Cc2ncc3c(n2)CCNCC3)cc1, which Potency is on record?
The Potency was “inactive”.

For COC(=O)C1=CO[C@@H](O[C@@H]2O[C@H](CO)[C@@H](O)[C@H](O)[C@H]2O)[C@@H]2[C@@](C)(O)[C@@H](O)C[C@]12O, which Potency is on record?
The Potency was “inactive”.

Which Potency does the source give for C=C[C@H]1[C@H](O[C@@H]2O[C@H](CO[C@@H]3OC[C@](O)(CO)[C@H]3O)[C@@H](O)[C@H](O)[C@H]2O)OC=C2C(=O)OCC[C@H]21 here?
The Potency was “inactive”.

With COc1c(C(CC(C)C)OC(C)=O)ccc(Oc2c(O)cc(C)cc2/C=C/C(C)=O)c1C(=O)O (stereo not drawn) as the molecule, how does the Potency read?
The Potency was “inactive”.

For COC1=CC(=O)O[C@@H](CCc2ccccc2)[C@@H]1O, which Potency is on record?
The Potency was “inactive”.

With COc1ccc([C@@H]2N[C@H](C(=O)O)Cc3c2[nH]c2ccccc32)cc1CN1CCN(c2ccccc2F)CC1 as the molecule, how does the Potency read?
The Potency was “inactive”.

With NS(=O)(=O)NCCNc1nonc1C(=Nc1ccc(F)c(Br)c1)NO as the molecule, how does the Potency read?
The Potency was “inactive”.

Which Potency does the source give for CC(C)(C)NCC(O)COc1cccc2c1CCCC2=O (stereo not drawn) here?
The Potency was “inactive”.

For C[C@@]12C[C@]3(O)O[C@H](O1)[C@]1(COC(=O)c4ccccc4)[C@H]3C[C@@]12O[C@@H]1O[C@H](COC(=O)c2ccccc2)[C@@H](O)[C@H](O)[C@H]1O, which Potency is on record?
Its Potency is “inactive”.

With CO[C@@H]1CC[C@H](OC[C@]2(COC(=O)c3ccc(C)[nH]3)[C@H](OC(C)=O)CC[C@@]3(C)[C@@H]4CC=C(C)[C@@H](C5=C(O)C(=O)OC5O)[C@]4(C)CC[C@@H]32)O[C@H]1C (stereo partly drawn) as the molecule, how does the Potency read?
Its Potency is “inactive”.

With C[C@@H]1O[C@@H](O[C@H]2[C@H](OC(=O)[C@]34CCC(C)(C)C[C@H]3C3=CCC5[C@@]6(C)CC[C@H](O[C@@H]7O[C@H](CO[C@@H]8OC[C@H](O)[C@H](O)[C@H]8O)[C@@H](O)[C@H](O)[C@H]7O)C(C)(C)C6CC[C@@]5(C)[C@]3(C)C[C@H]4O)OC[C@@H](O)[C@@H]2O)[C@H](O)[C@H](O)[C@H]1O[C@@H]1OC[C@H](O)[C@H](O[C@@H]2OC[C@@H](O)[C@H](O)[C@H]2O)[C@H]1O (stereo partly drawn) as the molecule, how does the activity change, negative = cytotoxicity read?
The activity change, negative = cytotoxicity was 1.25% [at 9.29 µM] (inactive).
